# Source: paper PMC8222333, “AsCas12a ultra nuclease facilitates the rapid generation of therapeutic cell medicines”
# What was measured:
# dAsCas12a WT = dAsCas12a WT (Acidaminococcus sp., UniProt U2UMQ6 1-1307, D908A;E993A;D1235A); test: Spec-seq (native PAGE EMSA with sequencing of bound and unbound); 25 mM Tris-HCl pH 7.4, 150 mM KCl, 5 mM MgCl2, 10% glycerol, 1 mM DTT, 40 ng/uL salmon sperm DNA; 400 nM Cas12a, 480 nM crRNA, 50 nM library, 37 C 1 h; native P; high values mean tight binding
# dAsCas12a Ultra = dAsCas12a Ultra (Acidaminococcus sp., UniProt U2UMQ6 1-1307, M537R;F870L;D908A;E993A;D1235A); test: Spec-seq (native PAGE EMSA with sequencing of bound and unbound); 25 mM Tris-HCl pH 7.4, 150 mM KCl, 5 mM MgCl2, 10% glycerol, 1 mM DTT, 40 ng/uL salmon sperm DNA; 400 nM Cas12a, 480 nM crRNA, 50 nM library, 37 C 1 h; native PAGE at room temperature; high values mean tight binding; settings: protein: recombinant
# dAsCas12a E174R = dAsCas12a E174R (Acidaminococcus sp., UniProt U2UMQ6 1-1307, E174R;D908A;E993A;D1235A); test: as above; settings: protein: recombinant;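 further: relative affinity from the bound to unbound sequence frequency ratio in Spec-seq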
# dAsCas12a S542R = dAsCas12a S542R (Acidaminococcus sp., UniProt U2UMQ6 1-1307, S542R;D908A;E993A;D1235A); test: as above; settings: protein: recombinant;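 further: relative affinity from the bound to unbound sequence frequency ratio in Spec-seq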
# dAsCas12a K548R = dAsCas12a K548R (Acidaminococcus sp., UniProt U2UMQ6 1-1307, K548R;D908A;E993A;D1235A); test: as above; settings: protein: recombinant
# d-enCas12a = d-enCas12a (Acidaminococcus sp., UniProt U2UMQ6 1-1307, E174R;S542R;K548R;D908A;E993A;D1235A); test: as above; settings: protein: recombinant
# d-enCas12a-Ultra = d-enCas12a-Ultra (Acidaminococcus sp., UniProt U2UMQ6 1-1307, E174R;S542R;K548R;M537R;F870L;D908A;E993A;D1235A); test: as above; settings: protein: recombinant;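 further: relative affinity from the bound to unbound sequence frequency ratio in Spec-seq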
Binder,binding signal (dAsCas12a WT) [lnKA],binding signal (dAsCas12a Ultra) [lnKA],binding signal (dAsCas12a E174R) [lnKA],binding signal (dAsCas12a S542R) [lnKA],binding signal (dAsCas12a K548R) [lnKA],binding signal (d-enCas12a) [lnKA],binding signal (d-enCas12a-Ultra) [lnKA]
TCTC (dsDNA) DNA 1: GCTATCTAGTGCTCAGTACGCACTGTCTCAGGAAACTTCTGGCAGGACCAGGTCATGAGATCGGAAGAGCACACGTCTGAACTCCAGTCA DNA 2: TGACTGGAGTTCAGACGTGTGCTCTTCCGATCTCATGACCTGGTCCTGCCAGAAGTTTCCTGAGACAGTGCGTACTGAGCACTAGATAGC RNA: AAUUUCUACUCUUGUAGAUAGGAAACUUCUGGCAGGACC,-5.94,-3.61,-3.18,-4.47,-8.65,-3.15,-0.761
TTAC (dsDNA) DNA 1: GCTATCTAGTGCTCAGTACGCACTGTTACAGGAAACTTCTGGCAGGACCAGGTCATGAGATCGGAAGAGCACACGTCTGAACTCCAGTCA DNA 2: TGACTGGAGTTCAGACGTGTGCTCTTCCGATCTCATGACCTGGTCCTGCCAGAAGTTTCCTGTAACAGTGCGTACTGAGCACTAGATAGC RNA: AAUUUCUACUCUUGUAGAUAGGAAACUUCUGGCAGGACC,-8.99,-7.13,-6.79,-6.51,-8.18,-1.59,-0.507
TTCC (dsDNA) DNA 1: GCTATCTAGTGCTCAGTACGCACTGTTCCAGGAAACTTCTGGCAGGACCAGGTCATGAGATCGGAAGAGCACACGTCTGAACTCCAGTCA DNA 2: TGACTGGAGTTCAGACGTGTGCTCTTCCGATCTCATGACCTGGTCCTGCCAGAAGTTTCCTGGAACAGTGCGTACTGAGCACTAGATAGC RNA: AAUUUCUACUCUUGUAGAUAGGAAACUUCUGGCAGGACC,-7.28,-4.81,-4.78,-1.16,-6.53,-0.274,-0.0946
TTTC (dsDNA) DNA 1: GCTATCTAGTGCTCAGTACGCACTGTTTCAGGAAACTTCTGGCAGGACCAGGTCATGAGATCGGAAGAGCACACGTCTGAACTCCAGTCA DNA 2: TGACTGGAGTTCAGACGTGTGCTCTTCCGATCTCATGACCTGGTCCTGCCAGAAGTTTCCTGAAACAGTGCGTACTGAGCACTAGATAGC RNA: AAUUUCUACUCUUGUAGAUAGGAAACUUCUGGCAGGACC,0.0688,-0.0656,-0.339,-0.143,0.462,0.00167,0.033
TTCT (dsDNA) DNA 1: GCTATCTAGTGCTCAGTACGCACTGTTCTAGGAAACTTCTGGCAGGACCAGGTCATGAGATCGGAAGAGCACACGTCTGAACTCCAGTCA DNA 2: TGACTGGAGTTCAGACGTGTGCTCTTCCGATCTCATGACCTGGTCCTGCCAGAAGTTTCCTAGAACAGTGCGTACTGAGCACTAGATAGC RNA: AAUUUCUACUCUUGUAGAUAGGAAACUUCUGGCAGGACC,-8.65,-6.53,-6.23,-3.26,-8.32,-0.829,-0.251
TCTG (dsDNA) DNA 1: GCTATCTAGTGCTCAGTACGCACTGTCTGAGGAAACTTCTGGCAGGACCAGGTCATGAGATCGGAAGAGCACACGTCTGAACTCCAGTCA DNA 2: TGACTGGAGTTCAGACGTGTGCTCTTCCGATCTCATGACCTGGTCCTGCCAGAAGTTTCCTCAGACAGTGCGTACTGAGCACTAGATAGC RNA: AAUUUCUACUCUUGUAGAUAGGAAACUUCUGGCAGGACC,-6.99,-4.53,-4.57,-5.38,,-4.86,-1.79
TTCA (dsDNA) DNA 1: GCTATCTAGTGCTCAGTACGCACTGTTCAAGGAAACTTCTGGCAGGACCAGGTCATGAGATCGGAAGAGCACACGTCTGAACTCCAGTCA DNA 2: TGACTGGAGTTCAGACGTGTGCTCTTCCGATCTCATGACCTGGTCCTGCCAGAAGTTTCCTTGAACAGTGCGTACTGAGCACTAGATAGC RNA: AAUUUCUACUCUUGUAGAUAGGAAACUUCUGGCAGGACC,-7.22,-4.73,-3.99,-1.85,-6.86,-0.506,-0.166
TGTC (dsDNA) DNA 1: GCTATCTAGTGCTCAGTACGCACTGTGTCAGGAAACTTCTGGCAGGACCAGGTCATGAGATCGGAAGAGCACACGTCTGAACTCCAGTCA DNA 2: TGACTGGAGTTCAGACGTGTGCTCTTCCGATCTCATGACCTGGTCCTGCCAGAAGTTTCCTGACACAGTGCGTACTGAGCACTAGATAGC RNA: AAUUUCUACUCUUGUAGAUAGGAAACUUCUGGCAGGACC,-8.93,-7.57,-7.56,-7.52,-6.58,-0.999,-0.323
TTTG (dsDNA) DNA 1: GCTATCTAGTGCTCAGTACGCACTGTTTGAGGAAACTTCTGGCAGGACCAGGTCATGAGATCGGAAGAGCACACGTCTGAACTCCAGTCA DNA 2: TGACTGGAGTTCAGACGTGTGCTCTTCCGATCTCATGACCTGGTCCTGCCAGAAGTTTCCTCAAACAGTGCGTACTGAGCACTAGATAGC RNA: AAUUUCUACUCUUGUAGAUAGGAAACUUCUGGCAGGACC,-1.4,-0.474,-0.628,-0.333,-0.458,-0.151,-0.067
TGTA (dsDNA) DNA 1: GCTATCTAGTGCTCAGTACGCACTGTGTAAGGAAACTTCTGGCAGGACCAGGTCATGAGATCGGAAGAGCACACGTCTGAACTCCAGTCA DNA 2: TGACTGGAGTTCAGACGTGTGCTCTTCCGATCTCATGACCTGGTCCTGCCAGAAGTTTCCTTACACAGTGCGTACTGAGCACTAGATAGC RNA: AAUUUCUACUCUUGUAGAUAGGAAACUUCUGGCAGGACC,-7.99,-6.4,-6.64,-6.54,-7.23,-0.876,-0.296
TTGC (dsDNA) DNA 1: GCTATCTAGTGCTCAGTACGCACTGTTGCAGGAAACTTCTGGCAGGACCAGGTCATGAGATCGGAAGAGCACACGTCTGAACTCCAGTCA DNA 2: TGACTGGAGTTCAGACGTGTGCTCTTCCGATCTCATGACCTGGTCCTGCCAGAAGTTTCCTGCAACAGTGCGTACTGAGCACTAGATAGC RNA: AAUUUCUACUCUUGUAGAUAGGAAACUUCUGGCAGGACC,-8.28,-6.02,-6.51,-6.74,-7.43,-2.75,-0.707
TTGA (dsDNA) DNA 1: GCTATCTAGTGCTCAGTACGCACTGTTGAAGGAAACTTCTGGCAGGACCAGGTCATGAGATCGGAAGAGCACACGTCTGAACTCCAGTCA DNA 2: TGACTGGAGTTCAGACGTGTGCTCTTCCGATCTCATGACCTGGTCCTGCCAGAAGTTTCCTTCAACAGTGCGTACTGAGCACTAGATAGC RNA: AAUUUCUACUCUUGUAGAUAGGAAACUUCUGGCAGGACC,-8.14,-6.6,-7.49,-6.46,-8.53,-4.32,-2.04
TTAA (dsDNA) DNA 1: GCTATCTAGTGCTCAGTACGCACTGTTAAAGGAAACTTCTGGCAGGACCAGGTCATGAGATCGGAAGAGCACACGTCTGAACTCCAGTCA DNA 2: TGACTGGAGTTCAGACGTGTGCTCTTCCGATCTCATGACCTGGTCCTGCCAGAAGTTTCCTTTAACAGTGCGTACTGAGCACTAGATAGC RNA: AAUUUCUACUCUUGUAGAUAGGAAACUUCUGGCAGGACC,-8.61,-7.33,-7.28,-6.82,-8.66,-3.79,-1.68
